Data published in PubChem BioAssay (Tox21).
A number with no mark means an inactive call. Calls of active or inactive are those of the source. Calls come from the whole dose curve.

biological target: Acetylcholinesterase (Homo sapiens) (UniProt P22303); assay: Acetylcholinesterase (AChE) small molecule antagonists: enzyme-based qHTS assay with human liver microsomes (AID 1347399); conditions: Potency: qHTS inhibition; outcome: qHTS inhibition; series mostly up to 115 µM; activity change, negative = inhibition: at the top concentration; note: nearly all actives have a fitted effect of over 60% in size
Summary of the method: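 Recombinant human AChE (50 mU/mL in the enzyme mix) and human liver microsomes (0.25 mg/mL final) were preincubated with compound and NADPH (0.25 mg/mL final) for 30 min at 37 C. Acetylthiocholine/DTNB was then added; thiocholine was read colorimetrically after 10 min at room temperature.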
% is set by controls: 0 for no effect and ±100 for the full control effect.

Acetylcholinesterase (Homo sapiens), sequence (P22303 whole entry, looked up): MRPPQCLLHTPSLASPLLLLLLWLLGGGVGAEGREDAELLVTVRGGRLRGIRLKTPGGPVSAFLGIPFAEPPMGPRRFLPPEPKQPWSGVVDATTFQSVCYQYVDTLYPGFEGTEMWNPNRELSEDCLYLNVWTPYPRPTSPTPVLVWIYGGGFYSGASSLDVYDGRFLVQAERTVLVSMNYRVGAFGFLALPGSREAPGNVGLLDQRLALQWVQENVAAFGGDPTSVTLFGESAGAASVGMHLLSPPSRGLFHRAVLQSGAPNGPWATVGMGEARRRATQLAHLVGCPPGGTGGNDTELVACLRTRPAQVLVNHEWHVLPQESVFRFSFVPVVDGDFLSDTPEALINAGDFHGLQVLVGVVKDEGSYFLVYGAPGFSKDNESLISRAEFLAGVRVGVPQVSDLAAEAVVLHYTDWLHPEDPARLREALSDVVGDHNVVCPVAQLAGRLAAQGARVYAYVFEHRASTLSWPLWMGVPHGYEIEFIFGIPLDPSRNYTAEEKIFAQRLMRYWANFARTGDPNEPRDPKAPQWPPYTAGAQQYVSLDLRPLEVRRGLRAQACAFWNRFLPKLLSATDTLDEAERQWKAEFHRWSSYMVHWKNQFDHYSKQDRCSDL

Structure (SMILES)	activity change, negative = inhibition	Potency
NCCCC[C@H](N[C@@H](CCc1ccccc1)C(=O)O)C(=O)N1CCC[C@H]1C(=O)O	0.859% [at 53 µM]	
CCCCC(CC)COC(=O)c1ccc(O)cc1 (stereo not given)		inactive
C=Cc1ccncc1	-0.0841%	
Fc1ccccc1[C@@H](F)COC1CCC(Nc2ncnc3[nH]ncc23)CC1 (stereo not given in full)	0.229%	
C=Cc1ccccc1	0%	
CC(=O)OCCC(C)C		inactive
C=C(C)C(=O)OCCOP(=O)(O)O	-0.939%	
Cc1ccccc1N=C(N)Nc1ccccc1C	3.13%	
CCCCC(C)C(=O)O (stereo not given)	-0.869%	
CC(C)(C)CCCCCCOC(=O)c1ccccc1C(=O)OCCCCCCC(C)(C)C	1.14%	
CCCCC[Si](OCC)(OCC)OCC	0.153%	
CC(C)=CCC/C(C)=C/CC/C(C)=C/C(=O)OCC(=O)[C@@]1(O)CC[C@H]2[C@@H]3CCC4=CC(=O)C=C[C@]4(C)[C@H]3[C@@H](O)C[C@@]21C	-0.336% [at 53 µM]	
CCCc1c(OCCCOc2ccc(OCC(=O)O)cc2)ccc(C(C)=O)c1O	-0.141%	
Nc1cccc(S(=O)(=O)c2cccc(N)c2)c1	1.3%	
ClC(c1ccccc1)(c1ccccc1)c1ccccc1	3.08%	
NC(=S)NC(N)=S	0.917%	
O=[N+]([O-])c1c(Cl)cc(Cl)cc1Cl	-1.69%	
CC(C)OC(=O)COc1ccc(Cl)cc1Cl		inactive
Oc1ccc2c(c1)-c1ccccc1C2	-0.691%	
O=C(/C=C/c1ccccc1)OCc1ccccc1		inactive

Structure (SMILES)	activity change, negative = inhibition	Potency
CCC1(C)CC(=O)NC1=O (stereo not given)	4.56% [at 53 µM]	
CC(C)=CC=O	-0.659%	
COc1ccc(C(Cl)=C(c2ccc(OC)cc2)c2ccc(OC)cc2)cc1		inactive
CC(C)(N)CO		inactive
Cc1c(C(=O)O)c(O)cc2c1C(=O)c1c(O)c([C@@H]3O[C@H](CO)[C@@H](O)[C@H](O)[C@H]3O)c(O)c(O)c1C2=O		inactive
C=CCOc1cc(Cl)ccc1C(=O)NCCN(CC)CC	1.51% [at 53 µM]	
Oc1ccc(C2(c3ccc(O)c(C4CCCCC4)c3)CCCCC2)cc1C1CCCCC1	0.254%	
CC(=O)OCCN(CCOC(C)=O)c1ccc(N=Nc2ccc([N+](=O)[O-])cc2C#N)cc1	0.224%	
CC1=CC(C)C(C=O)CC1 (stereo not given)	-0.312%	
Cc1cc(=O)[nH]c(=O)[nH]1	1.21%	
CCCCOCC(C)O (stereo not given)	3.32%	
O=C(NCCN1CCOCC1)c1ccc(Cl)cc1	-0.124% [at 53 µM]	
CC(O)CN(CCN(CC(C)O)CC(C)O)CC(C)O (stereo not given)		inactive
OC1CCCc2ccccc21 (stereo not given)	-1.02%	
OCCO		inactive
CCOc1ccc(NC(C)=O)cc1N	-2.89%	
CC(C)CCCC(=O)O	-1.07%	
CC(C)C[C@H](NC(=O)[C@H](Cc1ccccc1)NC(=O)c1cnccn1)B(O)O	1.31% [at 53 µM]	
Cc1ccc(O)c2ncccc12	-0.421% [at 53 µM]	
OC(CCN1CCCCC1)(c1ccccc1)c1ccccc1	0% [at 53 µM]	
